The source of these data is PubChem BioAssay (NCI).

This is part of a sample that, as a whole, favours compounds with a hit. Of some 83,000 tested, about 20% had one in any assay.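 Cells were grown in 96-well plates and exposed to the test compound at a single concentration for 48 hours; results are reported as percent growth, with values below 10 considered active.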 Unmarked numbers belong to inactive results. Active and inactive are the calls of the source.

The first assay concerns OVCAR-4 ovarian. The assay can be described thus: NCI-60 one-dose screen, 48 h (100 = growth as untreated, 0 = no growth, -100 = all killed). As to conditions: 10 µM unless noted.
`O=C1/C=C/[C@@H](O)[C@@H]2C[C@@H](O)C[C@H]2/C=C/CCC[C@@H](O)CCO1`: the growth was 85.4%.

In the case of `Cc1ccc(CNc2c3ccccc3nc3ccccc23)cc1`, the growth is 24.5%. For `Cc1ccnc(Nc2ccc([N+](=O)[O-])c(NCCN3CCOCC3)n2)c1`, the growth is 59.4%.

On to `CSc1nn2c(-c3ccc4ccccc4c3)ccnc2c1C#N`, for which the growth is 1.79% (active). For the molecule `COc1cc2nc3sc(C(=O)Nc4ccc(C(=O)OC(C)C)cc4)c(C(=O)Nc4ccc(Cl)cc4C)n3c(=O)c2cc1OC`, the growth is 69.5%. Turning to `COC(=O)/C=C1/SC(=Nc2ccc([N+](=O)[O-])cc2)N(CCc2c[nH]c3ccc(O)cc23)C1=O`, the growth was 45.1%. `O=S1(=O)C=C(c2ccccc2)C(c2ccccc2)=C1`: the growth was 27.6%.

As for `O=C(O)COc1ccc(Cl)c(Cl)c1`, the growth is 113%.

For the molecule `O=C1/C(=C/c2ccccn2)NC(=S)N1c1ccccc1Cl`, the growth is 34.9%. With `CCS/C(Nc1ccccc1)=C(\C#N)C(=O)Nc1ccc(OC)cc1`, the growth was 66.7%.

With `COc1ccc(C(=O)N2c3ccccc3Sc3ccccc32)c(C(F)(F)F)c1`, the growth was 47.1%. With `Cc1ccc(-c2csc(NC(=O)c3ccccc3CN3C(=O)c4ccccc4C3=O)n2)cc1`, the growth is 111%. In the case of `CNC(=O)c1cc(Oc2cccc3nc(NC(=O)Nc4cc(C(F)(F)F)ccc4Cl)ccc23)ccn1`, the growth is -10.5% (active).

The next assay has as its system SK-OV-3 ovarian. Described as above. The note with it: 10 µM unless noted.
For the molecule `CC(=O)OC[C@]12CC[C@@H]([C@@H](C)c3nnc(-c4ccncc4)o3)[C@@H]1[C@H]1CC[C@@H]3[C@@]4(C)CC[C@H](OC(C)=O)C(C)(C)[C@@H]4CC[C@@]3(C)[C@]1(C)CC2`, the growth was 90.7%.

Take `CN(Cc1ccccc1)c1nc(Cl)c(C2CC(c3ccccc3)=NN2c2ccccc2)s1` (stereo not drawn): the growth was 85.3%. On to `CSc1nc(C)c([N+](=O)[O-])c(N)n1`, for which the growth was 85.1%. Turning to `CN1CCN(Cc2ccc(NC(=O)c3cncc(C#Cc4cnc(N)c5ccc(F)cc45)c3)cc2C(F)(F)F)CC1`, the growth is -4.24% (active). As for `CN1CCN(C(=O)[C@@]2(C)CC[C@]3(C)CC[C@]4(C)C(=CC[C@@H]5[C@@]6(C)CCC(=O)NC(C)(C)[C@@H]6CC[C@]54C)[C@@H]3C2)CC1`, the growth was 53.8%. With `COc1ccc(/C=C2\CN(C(=O)C(Cl)Cl)C/C(=C\c3ccc(OC)cc3)C2=O)cc1`, the growth is 41.6%.

With `O=C(NNc1cnccn1)c1nc2cc(F)ccc2n2cccc12`, the growth is 18.4%.

As for `COc1cc(/C=C2\CN(S(=O)(=O)c3ccccc3)C/C(=C\c3cc(CN4CCCCC4)c(O)c(OC)c3)C2=O)cc(CN2CCCCC2)c1O`, the growth is 108%. On to `COc1ccc(/C=C/C(c2cc(OC)c(OC)c(OC)c2)n2ccnc2)cc1O` (stereo not drawn), for which the growth was 33.5%. For `C/C=C(/C)n1cnc2c(Nc3ccccn3)nc(Cl)nc21`, the growth was 111%. Turning to `Oc1ccc(/C=C/c2ccc(O)cc2)cc1`, the growth is 99.7%. On to `C#CCOc1cccc(-c2ncnc3cc(NC(=O)C=C)ccc23)c1`, for which the growth was 79.9%. Still for that read-out and setting: next, `CCOC(=O)c1nn(CC(O)c2ccccc2)c(NC(=O)Nc2cccc(F)c2)c1C` (stereo not drawn): 107%. Consider `O=C(N/N=C\c1ccccc1S(=O)(=O)O)N/N=C/c1ccccc1S(=O)(=O)O`, for which the growth was 108%.

As for `CC[C@]12C=CCN3CC[C@@]4(c5ccc(OC)cc5N(C)[C@H]4[C@@](O)(C(=O)OC)[C@@H]1OC(=O)CCC[P+](c1ccccc1)(c1ccccc1)c1ccccc1)[C@@H]32`, the growth is -21% (active).

As to `CCCn1nc(C(=O)N(C)Cc2ccccc2)c2c1CCC(N1CCc3ccccc31)C2` (stereo not drawn), the growth is 112%.

For the molecule `C=C1C(=O)O[C@H]2[C@H]1CC/C(COC(=O)/C=C\C(=O)NCc1ccc(Cn3c(=O)sn(CCCl)c3=O)cc1)=C\CC[C@@]1(C)O[C@@H]21`, the growth was 115%. For the molecule `COC(=O)c1ccc(NC(=O)Nc2ccc(C(=O)OC)cc2)cc1`, the growth is 99.3%. As to `O=C(O)c1cn(C2CC2)c2cc(N3CCN(C(=O)Nc4nc(-c5ccc(Br)cc5)cs4)CC3)c(F)cc2c1=O`, the growth was 0.843% (active). Turning to `NC(=O)c1c(NC(=O)c2cccc(C(F)(F)F)c2)sc2c1CCC(=O)C2`, the growth was 1.42% (active). Same read-out and setting: next, `CC1=C(C(=O)Nc2ccccc2)C(c2ccc3c(c2)OCO3)NC(=S)N1` (stereo not drawn): 110%; `NS(=O)(=O)c1ccc(-c2cc(-c3nnc(SCC(=O)Nc4ccc(C(=O)/C=C/c5ccc(Cl)cc5)cc4)n3-c3ccccc3)c3ccccc3n2)cc1`: 103%; `COC(=O)c1cc(Br)ccc1O`: 108%. As to `C=C1C(=O)O[C@H]2[C@H]1CC/C(COC(=O)/C=C/C(=O)OC/C1=C/CC[C@@]3(C)O[C@H]3[C@H]3OC(=O)C(=C)[C@@H]3CC1)=C\CC[C@@]1(C)O[C@@H]21`, the growth is 110%. Turning to `CNC1=CC(=O)c2c(C(=O)OC)c(C)[n+]([O-])c(C)c2C1=O`, the growth is 120%. Consider `O=C(Nc1ncccc1OCc1ccccc1)NC1CCCCCC1`, for which the growth was 110%.

Take `O=C1/C(=C\c2cccc3nccnc23)SC(=S)N1CCc1ccc(O)cc1`: the growth was 110%. The same measure, in the same setting: next, `O=C1/C=C/[C@@H](O)[C@@H]2C[C@@H](O)C[C@H]2/C=C/CCC[C@@H](O)CCO1`: 90.3%; `Cc1ccc(CNc2c3ccccc3nc3ccccc23)cc1`: 46.9%; `Cc1ccnc(Nc2ccc([N+](=O)[O-])c(NCCN3CCOCC3)n2)c1`: 62.1%.

Regarding `CSc1nn2c(-c3ccc4ccccc4c3)ccnc2c1C#N`, the growth was 12.8%. Same read-out and setting: the figure for `COc1cc2nc3sc(C(=O)Nc4ccc(C(=O)OC(C)C)cc4)c(C(=O)Nc4ccc(Cl)cc4C)n3c(=O)c2cc1OC` is 91.4%; for `COC(=O)/C=C1/SC(=Nc2ccc([N+](=O)[O-])cc2)N(CCc2c[nH]c3ccc(O)cc23)C1=O` it is 61.3%; for `O=S1(=O)C=C(c2ccccc2)C(c2ccccc2)=C1` it is 88.8%. For `O=C(O)COc1ccc(Cl)c(Cl)c1`, the growth is 105%. `O=C1/C(=C/c2ccccn2)NC(=S)N1c1ccccc1Cl`: the growth was 111%. As to `CCS/C(Nc1ccccc1)=C(\C#N)C(=O)Nc1ccc(OC)cc1`, the growth is 22.4%.

`COc1ccc(C(=O)N2c3ccccc3Sc3ccccc32)c(C(F)(F)F)c1`: the growth is 34.4%.

As to `Cc1ccc(-c2csc(NC(=O)c3ccccc3CN3C(=O)c4ccccc4C3=O)n2)cc1`, the growth was 97.5%. In the case of `CNC(=O)c1cc(Oc2cccc3nc(NC(=O)Nc4cc(C(F)(F)F)ccc4Cl)ccc23)ccn1`, the growth was 115%.
